# In paper PMC4336329 (PLoS ONE, 2015):
# In all, about 310,000 compounds went through this assay and about 2,200 (0.71%) showed an effect of 50% or more. Effects have a minus sign here. The entries come from a sample that favours strong results as a whole.
# Molecular target: human ether-à-go-go-related gene (hERG) potassium channel (human, UniProt Q12809)
# Test: primary screen, population patch clamp on CHO cells stably expressing hERG; higher = less effect of the substance
# human ether-à-go-go-related gene (hERG) potassium channel, sequence (Q12809 whole entry, looked up): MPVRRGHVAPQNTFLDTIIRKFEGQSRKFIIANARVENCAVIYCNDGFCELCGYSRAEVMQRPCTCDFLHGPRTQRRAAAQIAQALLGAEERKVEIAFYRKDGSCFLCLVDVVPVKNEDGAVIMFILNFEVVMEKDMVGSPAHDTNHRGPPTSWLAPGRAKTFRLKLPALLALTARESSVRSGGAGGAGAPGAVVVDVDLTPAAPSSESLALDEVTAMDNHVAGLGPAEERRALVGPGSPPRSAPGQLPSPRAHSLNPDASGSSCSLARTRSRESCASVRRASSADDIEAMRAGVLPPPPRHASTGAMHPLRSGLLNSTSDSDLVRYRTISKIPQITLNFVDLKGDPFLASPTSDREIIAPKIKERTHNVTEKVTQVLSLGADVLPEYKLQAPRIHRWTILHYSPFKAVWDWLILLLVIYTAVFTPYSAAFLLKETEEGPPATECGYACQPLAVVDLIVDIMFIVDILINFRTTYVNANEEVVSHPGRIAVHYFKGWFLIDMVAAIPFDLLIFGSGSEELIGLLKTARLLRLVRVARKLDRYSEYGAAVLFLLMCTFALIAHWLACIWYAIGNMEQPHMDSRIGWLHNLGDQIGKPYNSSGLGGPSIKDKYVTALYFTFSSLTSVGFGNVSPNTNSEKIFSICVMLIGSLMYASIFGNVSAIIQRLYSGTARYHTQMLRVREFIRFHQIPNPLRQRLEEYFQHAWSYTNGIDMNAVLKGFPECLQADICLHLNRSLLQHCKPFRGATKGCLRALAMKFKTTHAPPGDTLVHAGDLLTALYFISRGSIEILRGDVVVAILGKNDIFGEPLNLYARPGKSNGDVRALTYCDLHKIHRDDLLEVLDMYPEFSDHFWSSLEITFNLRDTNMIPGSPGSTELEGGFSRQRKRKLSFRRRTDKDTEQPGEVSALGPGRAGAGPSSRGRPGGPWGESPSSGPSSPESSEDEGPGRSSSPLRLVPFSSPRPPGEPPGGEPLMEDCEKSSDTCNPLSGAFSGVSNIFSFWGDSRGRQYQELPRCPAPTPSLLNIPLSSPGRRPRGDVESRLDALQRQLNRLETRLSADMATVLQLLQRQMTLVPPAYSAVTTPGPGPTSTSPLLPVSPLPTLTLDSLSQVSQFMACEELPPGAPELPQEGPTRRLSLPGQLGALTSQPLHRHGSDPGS
row,SMILES,"hERG current change (%, negative = inhibition) at 1uM [%]"
1,COc1cccc(C(=O)N2CCN(C3CCCCC3)CC2)c1.O=C(O)C(=O)O,6.64
2,O=C(CNC(=O)C12CC3CC(CC(C3)C1)C2)NC1=NCCS1,12.3
3,COc1ccccc1/C=C/C(=O)NCC(=O)N/N=C(\CCC(=O)O)c1ccccc1,-2.9
4,Cl.OC(CN1C2=NCCN2c2ccccc21)c1ccc2c(c1)OCO2 (centres unmarked),-27.7
5,COc1ccc(C(=O)C2CCCN(Cc3ccc(C)s3)C2)c(OC)c1 (centres unmarked),-2.87
6,CCCCNC(C(=O)Nc1ccc([N+](=O)[O-])cc1Br)c1ccccc1 (centres unmarked),10.5
7,O=C(NCc1ccco1)c1cnc2ccccn2c1=O,5.25
8,CCn1c2ccccc2c2cc(NC(=O)CSc3nnc(-c4cccc(Cl)c4)o3)ccc21,9.78
9,CCOC(=O)C1CCCN(Cc2nc(N)nc(Nc3ccc(Cl)cc3)n2)C1 (centres unmarked),-71.6
10,Cc1ccccc1OCCC(=O)Nc1ccccc1C(=O)N1CCCCC1,10.9
11,CCOc1ccc(CN2CCN(Cc3cccc4nonc34)CC2CCO)cc1 (centres unmarked),-84.6
12,CCOC(=O)c1cc2c(=O)n3cccc(C)c3nc2n(CC(C)C)c1=NC(=O)c1ccco1,-64.7
13,CCCCCn1c(=N)n(CC(O)COc2ccccc2OC)c2ccccc21 (centres unmarked),-82.8
14,CC(C)(C)CN1CCC(n2nccc2NC(=O)c2ccccc2Cl)CC1,4.68
15,O=C(Nc1ccccc1)N1CCn2c(nc3ccccc32)C1,-6.18
16,CCC(=O)c1ccc(N2CCN(C(=O)COc3ccc(F)cc3)CC2)c(F)c1,-71.3
17,O=C(Nc1cc(C(=O)N2CCCC2)ccc1N1CCCC1)C1CC1,-1.85
18,O=c1[nH]c2ccccc2n1C1CCN(CCCC(c2ccc(F)cc2)c2ccc(F)cc2)CC1,-76.5
19,O=C(O)c1ccc(-n2nnnc2SCc2ccccc2)cc1,7.44
20,COc1cccc(/C=C/c2nc3c(cnn3-c3ccccc3)c(=O)[nH]2)c1,9.85
21,Cc1nc2ccccc2c(=O)n1NC(=O)Cc1ccc(Br)cc1,5.31
22,CCOC(=O)c1oc2ccccc2c1NC(=O)c1ccc(S(=O)(=O)N2CCCC2)cc1,-6.45

row,SMILES,"hERG current change (%, negative = inhibition) at 1uM [%]"
1,Cc1cccn2c(=O)c3cc(C(=O)NC4CCCC4)c(=N)n(C4CCCC4)c3nc12,-87
2,Cn1c(SCC(=O)NC(=O)Nc2ccccc2)nnc1-c1ccncc1,9.09
3,O=C(CN1CCN(Cc2ccccc2)CC1)N=Nc1c(O)[nH]c2ccccc12,-37.6
4,Cc1ccc(Nc2nc(N)nc(CN3CCCCCC3)n2)c(C)c1,-21.7
5,CCCCCCCCCCOC(=O)Cn1c(COc2ccc(C)cc2)[n+](C)c2ccccc21.[Cl-],-56.5
6,O=C(CCCN1CCC(NC(=O)c2ccccc2)CC1)c1ccc(Cl)cc1,-59.5
7,Cc1cc2nn(-c3ccc(Cl)cc3)nc2cc1N,14
8,CC1CN(C(=O)COC(=O)COc2ccc(C#N)cc2)CC(C)O1 (centres unmarked),11.6
9,COc1cc(/C=N/N2CCN(Cc3ccc(Cl)cc3)CC2)cc(Br)c1O,9.38
10,Cc1ccc(C)c(Oc2coc3cc(O)ccc3c2=O)c1,0.658
11,COc1ccc(N2CCN(CCCNC(=O)C(=O)c3c(C)n(C)c4ccccc34)CC2)cc1,-9.85
12,Nc1cccc(Cl)c1N1CCOCC1,9
13,Cc1ccc(CNC(=O)CN(Cc2ccccc2)S(C)(=O)=O)cc1,-3.4
14,O=C(/C=C/Nc1ccc(F)cc1F)c1cccs1,18.4
15,Cc1ccc(/C=C2/SC(=Nc3ccc(F)cc3)NC2=O)s1,13
16,NC(=O)c1sc2nc(N3CCCCC3)c3c(c2c1N)CCCC3,4.86
17,CN(C)c1ccc(-c2noc(C3CCN(S(=O)(=O)c4cccc(C(=O)O)c4)CC3)n2)cc1,13.6
18,O=C(Nc1nnc(-c2cccnc2)o1)c1cccc(Cl)c1,3.43
19,COc1ccc(CCN(C)C2CCCN(S(=O)(=O)c3ccc(C)cc3)C2)cc1OC (centres unmarked),-82.1
20,O=C(NC1CC1)c1ccc2snnc2c1,6.14
21,O=C(CN1CCCCCC1)NCc1ccccc1,11.8
22,CCCCC(=O)Nc1c(-c2ccc(OC)c(OC)c2)c(=O)c2ccccc2n1C,10.7

row,SMILES,"hERG current change (%, negative = inhibition) at 1uM [%]"
1,COc1ccc(CN2C=C3C(=O)C(C)(OC(=O)C4CCCC4)C(=O)C=C3C=C2c2ccsc2)cc1 (centres unmarked),-2.57
2,CS(=O)(=O)N1CCc2cc(C(=O)Nc3ccc(COCC(F)(F)F)cc3)ccc21,10.4
3,CCOc1cc(/C=N\NC(=O)C2C(=O)NCC2c2ccccc2)ccc1OC (centres unmarked),10
4,COc1cc(Nc2c3ccccc3nc3ccccc23)cc(OC)c1OC,-32.7
5,COCCCNCCCCOc1ccc(Br)cc1C.O=C(O)C(=O)O,-24
6,N=c1c(S(=O)(=O)c2ccc(Cl)cc2)cc2c(=O)n3ccccc3nc2n1Cc1ccco1,14
7,COc1ccccc1C(=O)Nc1ccnn1C1CCN(CCCc2ccccc2)CC1,-88.1
8,CN(Cc1ccccc1)C(=O)C1CCN(S(=O)(=O)c2ccc(-n3cnnn3)cc2)CC1,-62
9,Cc1cccn2c(CN[C@@H]3CCCC[C@H]3c3ccccc3)c(C(=O)N3CCOCC3)nc12,4.31
10,OCCC1CN(Cc2ccc(F)cc2)CCN1CCc1ccccc1 (centres unmarked),-48
11,CCN1CCN(c2ccc(S(=O)(=O)N3CCOCC3)cc2NC(=O)/C=C/c2ccc(C)cc2)CC1,-4.67
12,COc1ccc(C2SCC(=O)N2CCc2ccc(OC)c(OC)c2)cc1 (centres unmarked),-1.68
13,COc1ccc(CN2CCC(n3nccc3NC(=O)CCCc3ccccc3)CC2)cc1C,-67.3
14,COc1ccc(C(=O)Nc2cccc(-c3ccc4nncn4n3)c2)cc1,7.11
15,CCCOc1ccc(C2C(C(=O)OC)=CN(CCOC)C=C2C(=O)OC)cc1,-5.54
16,Cc1cc(C)c[n+](CC(=O)c2ccccc2)c1.[Br-],20.1
17,Cc1nc(-c2ccc([N+](=O)[O-])cc2)nc2[nH]ccc(=O)c12,14.5
18,CCOc1ccc(NC(=O)CN(C)C(=O)c2ccc(NC3CC3)c([N+](=O)[O-])c2)cc1OCC,-18.3
19,Oc1c(C=Nc2ccccc2)sc2ccccc12,12.4
20,O=C(OCc1cnc(Cl)s1)c1cccc(Cl)c1,-5.8
21,COc1ccccc1-c1nnc(NC(=O)c2ccc(S(=O)(=O)N(C)Cc3ccccc3)cc2)o1,4.43
22,COc1ccc(OCCC(=O)c2ccc(OC)cc2)cc1,4.68

row,SMILES,"hERG current change (%, negative = inhibition) at 1uM [%]"
1,CCCCCCCN1CCC(=O)N([C@H](CO)c2ccccc2)CC1,-25.8
2,O=C(/C(=N\O)n1cncn1)c1ccc(Cl)cc1Cl,15.2
3,CSc1nc(C)c2c(n1)N(c1ccc(F)cc1)CC2,20.1
4,CCOc1ccc(/C=N/NC(=O)c2cccc3ccccc23)c(OCC)c1,13.6
5,O=C(Nc1ccccc1C(=O)N1CCCC1)c1ccc(Cl)cc1Cl,10.3
6,CC(C)C(=O)N1CCN(c2ccccc2NC(=O)c2ccc([N+](=O)[O-])o2)CC1,-23.5
7,O=C(c1ccncc1)N1CCCC(N2CCN(c3ccc(F)cc3)CC2)C1 (centres unmarked),-19.9
8,CC(=O)Cc1ccccc1OCC(=O)O,18.9
9,Cc1ccc(S(=O)(=O)N(CC(O)CN2CCCC2)c2ccccc2)cc1 (centres unmarked),-44.8
10,CCN(CC)C(=O)Cn1cc(S(=O)(=O)CC(=O)N2CCOCC2)c2ccccc21,7.45
11,CC(C)n1c(N2CCN(CC(=O)NCc3cccs3)CC2)nc2ccccc21,-30.9
12,CCC(=O)Nc1nnc(-c2ccco2)o1,2.56
13,Cc1ccc(CN2C(=O)C3CCCN3c3ncccc32)cc1 (centres unmarked),12.7
14,COCCn1c(C)cc(C(=O)CSc2nc(C)c(C)c(C)n2)c1C,9.29
15,CCCOc1ccc(OCCCCNC(C)CC)cc1.O=C(O)C(=O)O (centres unmarked),1.92
16,C[N+]1=C(/C=C/Nc2ccccc2)C(C)(C)c2ccccc21.[O-][Cl+3]([O-])([O-])[O-],-62.8
17,COc1cccc(C(=O)N2CCN(CCCc3ccccc3)CC2)c1OC.O=C(O)C(=O)O,-4.87
18,Cl.c1ccc(COc2ccccc2CNC23CC4CC(CC(C4)C2)C3)cc1,-73.8
19,COc1ccc(C2c3c(oc4ccc(Cl)cc4c3=O)C(=O)N2CCN2CCOCC2)cc1 (centres unmarked),-24
20,Cc1cc(Cl)ccc1NC(=O)COC(=O)c1c(C)noc1C,7.79
